Screens: PubChem BioAssay, National Center for Advancing Translational Sciences (NCATS)
Shown is part of a subset that was picked to be rich in hits.
DT40 TDP1 CPT – growth inhibition of DT40 Tdp1-/-;hTDP1 cells with camptothecin (screen for TDP1 inhibitors); Potency, µM (series often up to 46.2 µM), inactives show at the highest dose activity change, negative = growth inhibition, most hits filed as inhibitors; actives 12% (n = 420,000); AID 686979; chicken DT40 Tdp1-/-;hTDP1 cells + 20 nM CPT, ATP luminescence, 48 h; also: potency is read from the fitted curve at half-maximal effect; nearly all actives have a fitted effect of over 55% in size
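Chicken DT40 Tdp1-/- cells complemented with human TDP1, 400 cells/well, exposed to compounds plus 20 nM camptothecin for at least 48 h at 37 C; viability read as ATP content by CellTiter-Glo luminescence.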
IL-1B inflam inh – blocks inflammasome-driven IL-1 beta release; THP-1 LPS/ATP IL-1B secretion, AlphaLISA, 16 h; stronger effect = lower value; activity change, % at 57.5 µM; actives 4.7% (n = 360,000); AID 743279; in the data active = activity change below about -50%; inconclusive = mostly about -30% to -49%
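THP-1 cells pretreated 1 hr with compounds (up to 57.5 uM final), then stimulated with LPS (250 ng/mL final) plus ATP (1.25 mM final); secreted IL-1B measured by AlphaLISA after 16 hr, decreased signal indicating inhibition.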
TDP1 cell noCPT – qHTS for Inhibitors of human tyrosyl-DNA phosphodiesterase 1 (TDP1): qHTS in cells in absence of CPT; AID 686978, 2013; actives 15% (n = 420,000); DT40 Tdp1-/- hTDP1 cells, no CPT, ATP luminescence, 48 h; Potency, µM (highest dose often 46.2 µM), inactives show top-dose activity change, negative = growth inhibition, hits mostly inhibitors; also: potency is read from the fitted curve at half-maximal effect; nearly all actives have a fitted effect of over 55% in size
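Growth kinetics read by CellTiter-Glo luminescence after ≥48 hr at 37 °C. Cells: DT40 Tdp1-/- stably carrying human TDP1, 400 per well, compound exposure in the absence of CPT (DMSO vehicle).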
HT1080-NT tox – kills 2HG-producing HT-1080-NT fibrosarcoma cells | HT-1080-NT fibrosarcoma viability, CellTiter-Glo ATP luminescence, 48 h | Potency, µM (titrated, usually from 46.1 µM), for the others: top-dose activity, negative = less viability, actives largely listed as cytotoxic | actives 1.6% (n = 360,000);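 also: NT is the 2HG producing partner of a matched IDH1 knockdown line; potency is read from the fitted curve at half-maximal effect; 0% = DMSO-treated cells and -100% = media-only wells without cells; nearly all actives have a fitted effect of over 55% in size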
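Read-out is CellTiter-Glo luminescence after 10 minutes at room temperature, following 48 hours' compound treatment of HT-1080-NT cells (750 cells/well, RPMI, 5% FBS, 37 degrees C).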
ALOX12 inh – blocks human arachidonate 12S-lipoxygenase; actives 1.1% (n = 580,000); purified 12hLO, xylenol orange hydroperoxide absorbance; Potency, µM (titrated, usually from 108 µM), for the others: at the top dose activity change, negative = inhibition, usual class: inhibitors; AID 1671190; P18054; also: potency is read from the fitted curve at half-maximal effect
Target sequence (P18054 whole entry, looked up): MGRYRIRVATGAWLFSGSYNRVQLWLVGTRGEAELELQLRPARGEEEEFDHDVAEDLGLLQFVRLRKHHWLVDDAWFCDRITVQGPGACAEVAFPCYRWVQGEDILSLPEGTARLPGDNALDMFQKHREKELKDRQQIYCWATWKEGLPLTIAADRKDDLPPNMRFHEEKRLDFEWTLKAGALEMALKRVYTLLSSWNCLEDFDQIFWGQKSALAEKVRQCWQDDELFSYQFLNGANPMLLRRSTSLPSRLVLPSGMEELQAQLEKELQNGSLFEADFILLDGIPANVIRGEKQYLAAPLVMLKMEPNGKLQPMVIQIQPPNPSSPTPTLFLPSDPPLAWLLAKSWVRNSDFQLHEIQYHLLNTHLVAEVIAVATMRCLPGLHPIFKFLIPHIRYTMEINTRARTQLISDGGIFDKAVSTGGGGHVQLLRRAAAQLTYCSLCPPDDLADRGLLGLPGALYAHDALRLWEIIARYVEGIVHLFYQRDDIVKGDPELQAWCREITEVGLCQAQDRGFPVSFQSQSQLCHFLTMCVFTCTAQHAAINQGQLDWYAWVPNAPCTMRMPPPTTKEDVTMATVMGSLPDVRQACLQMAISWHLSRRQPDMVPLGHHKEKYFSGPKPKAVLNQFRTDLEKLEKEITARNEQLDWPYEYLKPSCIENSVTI
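Hydroperoxide product was detected by ferrous iron/xylenol orange as the 573 to 405 nm absorbance ratio. Arachidonic acid at 40 uM (final) was turned over for 30 min at room temperature by 150 nM human 12hLO, pH 7.0 Hepes buffer, after 15 min compound preincubation.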
HT1080 IDH1KD tx – HT-1080 IDH1 knockdown cell toxicity (counter line) | HT-1080 IDH1 knockdown viability, ATP luminescence, 48 h | Potency, µM (titrated, usually from 46.1 µM), for inactives: at the top dose activity, negative = toxicity, most hits filed as cytotoxic | actives 2% (n = 360,000) | AID 686971;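 also: potency is read from the fitted curve at half-maximal effect; 0% = DMSO wells and -100% = cell-free medium wells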
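IDH1KD HT-1080 cells, 750/well, RPMI + 5% FBS; compound pinned after 2 h settling; 48 h, 37 °C; CellTiter-Glo luminescence; % activity normalised to DMSO and no-cell wells; curves fitted, classed by r2 and efficacy.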
An asterisk follows results filed as active; ? = inconclusive; . = no result shown; [ ] = dose if it differs, or a comment. Unless noted, calls follow the shape of the dose curve; as a rule, active = well fitted curve in the direction sought with a large enough effect; inconclusive = small, poorly fitted or top-dose-only effect, or another doubt; inactive = no such curve, though single readings can be large; an effect the other way counts as inactive or inconclusive. Unless noted, % is scaled to controls: 0 for no effect and ±100 for the full control effect.

SMILES	DT40 TDP1 CPT	IL-1B inflam inh	TDP1 cell noCPT	HT1080-NT tox	ALOX12 inh	HT1080 IDH1KD tx
CCN1CCN(c2ncnc3c2cnn3-c2cccc(C)c2)CC1	23µM*	.	?	.	-11%	.
CCOc1ccc(-n2nnc(C(=O)Nc3cccc(C)c3C)c2N)cc1	.	.	.	.	51%	.
CCOC(=O)c1sc(NC(=O)c2ccoc2C)c(C(N)=O)c1C	26µM*	-5	16µM*	6%	-4%	-1%
CC(C)(C)C(=O)N1CCN(c2ccc(NC(=O)C3(c4ccccc4)CCCC3)cc2)CC1	.	.	.	.	-4%	.
O=c1c2nnn(-c3ccccc3)c2ncn1C/C=C/c1ccccc1	-25%	-4	26µM*	-7%	20%	-2%
O=C(/C=C/c1ccccc1)Nc1ccccc1C(=O)NCc1cccnc1	.	.	.	.	28%	.
C=C(C)Cn1c(N(CCO)Cc2ccccc2)nc2c1c(=O)[nH]c(=O)n2C	-27%	0	-17%	-1%	-4%	11%
Brc1ccc(-c2ccc(/C=N/Nc3nc(N4CCOCC4)nc(N4CCOCC4)n3)o2)cc1	?	?	10µM*	6%	-7%	-2%
CCCCN(CCCNC(=O)c1cc(Nc2ccc(OC)c(OC)c2)nc2ccccc12)c1ccccc1	15µM*	.	13µM*	.	?	.
CCOC(=O)c1c(C)n(C)c2ccc(O)c(CN(CC)CC)c12	?	-25	?	4%	-11%	0%
COc1ccc(Nc2nnc(-c3ccc(OCC(=O)N4CCCCC4)cc3)c3ccccc23)cc1	.	.	.	.	41%	.
CC(=O)c1c(C(C)=O)c(C)n(-c2ccc(I)cc2)c1C	.	.	.	.	22%	.
NC(=O)c1ccc(N2CCN(S(=O)(=O)c3ccccc3)CC2)c([N+](=O)[O-])c1	?	-11	7.3µM*	-18%	-10%	-24%
CC(C)CN1CCN(C(=O)CCC2CCN(c3cc(NC4CC4)ncn3)CC2)CC1	.	.	.	.	53%	.
CCc1nc(C)c(C(=O)N2CCC(c3[nH]ncc3-c3ccccc3C)CC2)o1	.	.	.	.	81%	.
Cc1cc(C(=O)Cn2nc(C(=O)O)c3ccccc3c2=O)c(C)n1CCc1ccc(F)cc1	16µM*	-5	?	-11%	?	?
CCOC(=O)c1noc2ncnc(N3CCN(c4cccc(C(F)(F)F)c4)CC3)c12	16µM*	.	13µM*	.	-2%	.
O=C(Nc1ccccc1F)Nc1cccc2ccc(O)cc12	16µM*	-9	16µM*	6%	?	2%
CCC(C)(C)C(=O)N1C[C@@H](CO)[C@H](c2nc(-c3ccncc3)no2)C1	.	.	.	.	38%	.
O=C1[C@H](Cc2ccccc2)NCC=CC[C@@H](c2ccc(Cl)cc2)N1Cc1ccccc1	?	?	10µM*	-19%	?	-21%
CC(C)CN(CC(C)C)S(=O)(=O)c1cc([N+](=O)[O-])ccc1N1CCCCCC1	?	-20	16µM*	-5%	?	?
O=C(O)c1cc(-c2cccc(Cl)c2)nc2c(Cl)cccc12	.	.	.	.	-3%	.
Cc1ccc(Cl)cc1N1CCN(C(=S)NCc2ccco2)CC1	-7%	-82*	18µM*	?	?	-28%
CN(C)c1ccc(NC(=O)Nc2ccc3c(c2)nnn3C)cc1	3%	-1	-3%	25%	-7%	4%
N#Cc1cnn2c(C(F)F)cc(-c3ccccc3)nc12	.	.	.	.	61%	.
CC(=O)N1CCN(c2ccc(S(=O)(=O)N3CCCCC3)cc2[N+](=O)[O-])CC1	-23%	6	?	-3%	-24%	5%
CCc1ccc2nc(N(CCCN(C)C)C(=O)c3ccc(S(=O)(=O)N4CCc5ccccc5C4)cc3)sc2c1	5.2µM*	-84*	5.2µM*	?	6%	13µM*
Cc1ccc2nc(C)c(C(=O)N3CCN(c4ccc(F)cc4)CC3)cc2c1	.	.	.	.	-55%	.
